Results filed as inconclusive are left out. Activity calls are given as the source filed them. Unless noted, the call rests on the fitted dose curve; in most records, active means well fitted curve in either direction with a large enough effect (not every such curve was filed as active); inconclusive means small, poorly fitted or top-dose-only effect, or another doubt; inactive means flat fitted curve, though single readings scatter.
Experiments:
[1] = molecular target: Lysosomal acid glucosylceramidase (Homo sapiens) (UniProt P04062); test: Glucocerebrosidase-p2 (AID 348; in the data active means potency below about 10 µM; further: potency means the concentration at half of the fitted maximal effect); conditions: purified GBA, blue fluorogenic substrate, 40 min
In short: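 Normal human glucocerebrosidase (0.2 nM) with blue fluorogenic substrate (80 uM final) in citrate/phosphate pH 5.9 with 10mM sodium taurocholate, 0.01% tween-20; 40 min RT, NaOH/glycine stop; fluorescence Ex 365/Em 440; AC50 from a titration from 0.6 nM upwards.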

[2] = molecular target: Cytochrome P450 1A2 (Homo sapiens) (UniProt P05177); test: p450-cyp1a2 (AID 410; calls by dose curve; further: potency means the concentration at half of the fitted maximal effect;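 on activity change, negative = inhibition: -100% = full effect of reference inhibitor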); conditions: recombinant CYP1A2, luciferin-ME demethylation, luminescence; series mostly up to 11.4 µM
In short: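 Read-out is luminescence from luciferin produced by CYP1A2 demethylation of Luciferin-ME (100uM, at Km). Detection reagent stopped the 60 min NADPH-dependent reaction; signals were normalized to 57 uM furafylline.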

[3] = molecular target: Glucocorticoid receptor (Homo sapiens) (UniProt P04150); test: GR-GFP Redistribution (AID 450;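 active means compounds whose dose series gives a full or clear partial fitted curve of increased nuclear translocation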; further: potency means the concentration at half of the fitted maximal effect); conditions: U2OS GR-GFP nuclear translocation, laser cytometry, 2 h
[4] = molecular target: Glucocorticoid receptor (Homo sapiens) (UniProt P04150); test: GR-EFC Redistribution (AID 451; calls by dose curve; further: potency means the concentration at half of the fitted maximal effect); conditions: CHO-K1 GR-EFC translocation, beta-gal luminescence, 2 h
In short: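 CHO-K1 cells expressing nuclear EA and GR-ED fragments of b-gal; compounds titrated up to 46 uM final, 2 h at 37 C. GR nuclear translocation read as complemented b-gal luminescence after 1 h RT detection.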

[5] = molecular target: Mitogen-activated protein kinase 10 (Mus musculus) (UniProt Q61831); test: JNK3 AlphaScreen Assay (AID 530); conditions: JNK3 lysate, c-Jun phosphorylation; series mostly up to 11.4 µM;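 further: kinase came from lysate of stimulated human HepG2 cells; signal reports phosphorylation of biotinylated GST-cJun 1-79 at Ser73 with 10 µM ATP; on the % scale 0 is the no-effect control and ±100 the full control effect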
In short: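 HepG2 lysate (IL-1b/TNFa pre-activated) + biotin-GST-cJun 1-79 + anti-pSer73 cJun; cpd titration, 15 min RT; ATP 10 uM start; Tris pH 7.6, MgCl2, DTT, vanadate; beads in EDTA buffer; AlphaScreen.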

[6] = molecular target: 3',5'-cyclic-AMP phosphodiesterase 4B (Homo sapiens) (UniProt Q07343); test: qHTS Assay for Inhibitors of PDE-IV (AID 607; active means well fitted activation curve with a large enough effect in the main read-out, with a control signal flat, not every such curve was filed as active; further: % of control where 0% means no effect); conditions: HEK293 ACTOne CNG channel cells, membrane potential fluorescence; series mostly up to 22.9 µM
In short: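 HEK293 ACTOne cells with CNG channel (1000/well), endogenous PDE4; membrane potential dye, compounds up to 22.9 uM final. Fluorescence Ex 535/Em 590; RO 20-1724 (100 uM final) as reference.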

[7] = NFAT Signaling Pathway (AID 444); conditions: Jurkat NFAT-bla M1, carbachol, beta-lactamase ratio, 5 h; at 7.69 µM (top of the series) unless noted;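 further: carbachol stimulus at about its EC50 of 1 µM final; on the % scale 0 is the no-effect control and ±100 the full control effect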
In short: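 Jurkat cells with NFAT-driven β-lactamase reporter and co-expressed M1 receptor, stimulated with carbachol (final 1 uM, ~EC50), compound titration, 5 h at 37 °C. CCF4 loaded 1 h at RT; 460/530 nm ratio gave %activity and AC50.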

[8] = Stat Signaling Pathway (AID 446); conditions: ME-180 SIE beta-lactamase reporter, IL-6 stimulated, 5 h; at 7.69 µM (top of the series) unless noted;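 further: ME-180 cervical cancer cells given 40 pM IL-6 alongside compound; SIE-controlled beta-lactamase reporter measured as 460/530 nm FRET emission ratio; on the % scale 0 is the no-effect control and ±100 the full control effect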
In short: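 Normalization used AC90 stimulation (300 pM IL-6) and AC90 inhibition (125 nM pan-JAK inhibitor at 40 pM IL-6). The underlying signal is SIE-driven beta-lactamase in ME-180 cells after 5 h IL-6 exposure with compound.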

[9] = molecular target: Cytochrome P450 2C9 (Homo sapiens) (UniProt P11712); test: qHTS Assay for Inhibitors and Substrates of Cytochrome P450 2C9 (AID 883; active means well fitted inhibition curve with a large enough effect; further: potency means the concentration at half of the fitted maximal effect; nearly all actives have a fitted effect of over 60% in size); conditions: recombinant CYP2C9, luciferin-H luminescence, 60 min; series mostly up to 11.4 µM
In short: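 Human CYP2C9 (10nM) with Luciferin-H at 100uM (its KM) in 25mM KPO4; compound preincubated 10 min at 37C, then NADPH regeneration for 60 min at 37C. Luciferin read by luminescence after detection reagent; normalized to 57uM sulphaphenazole as full inhibition.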

[10] = molecular target: Cytochrome P450 2D6 (Homo sapiens) (UniProt P10635); test: qHTS Assay for Inhibitors and Substrates of Cytochrome P450 2D6 (AID 891; active means well fitted inhibition curve with a large enough effect; further: potency means the concentration at half of the fitted maximal effect; nearly all actives have a fitted effect of over 60% in size); conditions: recombinant CYP2D6, luciferin-ME EGE luminescence; series mostly up to 11.4 µM
In short: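 Luminescent read-out of luciferin formed by 5 nM human CYP2D6 demethylating 30 uM Luciferin-ME EGE (Km level) over 60 min at room temperature after NADPH regeneration addition. Data normalized to full inhibition by 1.43 uM quinidine.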

[11] = molecular target: Cytochrome P450 2C19 (Homo sapiens) (UniProt P33261); test: qHTS Assay for Inhibitors and Substrates of Cytochrome P450 2C19 (AID 899; active means well fitted inhibition curve with a large enough effect; further: potency means the concentration at half of the fitted maximal effect; nearly all actives have a fitted effect of over 60% in size); conditions: recombinant CYP2C19, luciferin-H EGE luminescence; series mostly up to 11.4 µM
In short: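 5 nM human CYP2C19 with 10uM Luciferin-H EGE (at KM) in 50mM KPO4, compound preincubated 10 min at 37C, then NADPH regeneration for 60 min at 37C. Luciferin read by luminescence after detection reagent; normalized to 57uM ketoconazole as full inhibition.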

[12] = qHTS Assay for Identification of Small Molecule Agonists for Hypoxia Response Element Signaling Pathway (AID 914; active means well fitted activation curve with a large enough effect in the signal ratio, with a control signal flat, not every such curve was filed as active; the % refers to the signal ratio; further: potency means the concentration at half of the fitted maximal effect); conditions: ME-180 (cervical carcinoma) HRE-bla reporter, beta-lactamase ratio, CoCl2, 17 h; activation: stronger effect = higher value
In short: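 Read-out: CCF4 FRET ratio of 460nm to 530nm emission (excitation 405nm) after 2.5 hours at room temperature, taken from HRE-bla ME-180 cells that had been exposed to compound and EC50 CoCl2 for 17 hours.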

3',5'-cyclic-AMP phosphodiesterase 4B (Homo sapiens), sequence (Q07343 whole entry, looked up): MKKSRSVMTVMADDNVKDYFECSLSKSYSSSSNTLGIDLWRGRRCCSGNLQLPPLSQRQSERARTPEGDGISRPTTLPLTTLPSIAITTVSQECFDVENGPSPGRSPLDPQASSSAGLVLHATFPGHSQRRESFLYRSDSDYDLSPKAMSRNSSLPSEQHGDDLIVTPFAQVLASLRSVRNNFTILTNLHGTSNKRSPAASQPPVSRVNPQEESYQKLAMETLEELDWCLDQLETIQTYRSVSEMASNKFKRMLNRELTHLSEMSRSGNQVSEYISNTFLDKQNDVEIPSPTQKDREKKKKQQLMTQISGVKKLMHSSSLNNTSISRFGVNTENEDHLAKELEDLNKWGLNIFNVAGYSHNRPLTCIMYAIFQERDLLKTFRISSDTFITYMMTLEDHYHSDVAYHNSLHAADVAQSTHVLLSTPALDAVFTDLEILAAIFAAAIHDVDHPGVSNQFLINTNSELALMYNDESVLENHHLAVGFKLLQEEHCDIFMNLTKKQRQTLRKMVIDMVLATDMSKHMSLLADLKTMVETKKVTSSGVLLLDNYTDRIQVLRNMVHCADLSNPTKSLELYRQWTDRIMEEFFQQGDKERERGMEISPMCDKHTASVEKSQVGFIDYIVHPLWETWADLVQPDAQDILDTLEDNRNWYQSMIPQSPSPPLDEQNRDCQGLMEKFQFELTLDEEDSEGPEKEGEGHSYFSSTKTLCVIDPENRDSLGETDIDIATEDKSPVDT
Lysosomal acid glucosylceramidase (Homo sapiens), sequence (P04062 whole entry, looked up): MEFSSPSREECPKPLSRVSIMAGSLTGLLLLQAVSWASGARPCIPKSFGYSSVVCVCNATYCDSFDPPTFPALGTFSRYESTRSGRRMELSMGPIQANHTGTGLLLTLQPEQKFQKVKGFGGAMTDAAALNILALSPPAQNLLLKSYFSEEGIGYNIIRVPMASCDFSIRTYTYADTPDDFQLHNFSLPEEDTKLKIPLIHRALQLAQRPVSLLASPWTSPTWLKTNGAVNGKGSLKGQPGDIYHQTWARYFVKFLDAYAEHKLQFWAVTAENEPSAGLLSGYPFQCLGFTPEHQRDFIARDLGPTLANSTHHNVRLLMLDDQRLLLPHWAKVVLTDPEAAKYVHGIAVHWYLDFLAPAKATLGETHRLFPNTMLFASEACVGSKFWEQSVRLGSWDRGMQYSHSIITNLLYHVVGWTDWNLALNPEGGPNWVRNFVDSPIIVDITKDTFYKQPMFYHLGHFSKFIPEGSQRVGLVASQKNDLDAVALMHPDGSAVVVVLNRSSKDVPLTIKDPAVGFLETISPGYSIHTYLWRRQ
Glucocorticoid receptor (Homo sapiens), sequence (P04150 whole entry, looked up, the tested form may be a part): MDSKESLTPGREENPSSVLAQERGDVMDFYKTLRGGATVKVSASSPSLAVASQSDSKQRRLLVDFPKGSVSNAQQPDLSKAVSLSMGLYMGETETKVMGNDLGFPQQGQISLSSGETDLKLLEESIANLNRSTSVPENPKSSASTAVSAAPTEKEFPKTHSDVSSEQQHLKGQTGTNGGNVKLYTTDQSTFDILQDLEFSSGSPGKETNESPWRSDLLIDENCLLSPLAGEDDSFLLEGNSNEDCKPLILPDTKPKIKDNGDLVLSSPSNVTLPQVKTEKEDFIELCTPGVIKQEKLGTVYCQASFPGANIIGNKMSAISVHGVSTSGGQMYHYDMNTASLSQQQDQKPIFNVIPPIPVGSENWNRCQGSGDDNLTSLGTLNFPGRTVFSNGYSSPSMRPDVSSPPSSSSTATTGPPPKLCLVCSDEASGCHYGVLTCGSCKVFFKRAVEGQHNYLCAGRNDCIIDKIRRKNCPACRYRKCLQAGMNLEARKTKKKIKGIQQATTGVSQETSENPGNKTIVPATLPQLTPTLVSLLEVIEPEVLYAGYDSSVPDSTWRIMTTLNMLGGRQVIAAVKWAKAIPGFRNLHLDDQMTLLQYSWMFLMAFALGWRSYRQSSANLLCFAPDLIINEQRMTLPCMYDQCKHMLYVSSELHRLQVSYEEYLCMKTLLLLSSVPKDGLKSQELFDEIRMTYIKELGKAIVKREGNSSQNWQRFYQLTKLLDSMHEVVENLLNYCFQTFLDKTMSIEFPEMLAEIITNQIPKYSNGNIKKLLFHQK
Cytochrome P450 1A2 (Homo sapiens), sequence (P05177 whole entry, looked up): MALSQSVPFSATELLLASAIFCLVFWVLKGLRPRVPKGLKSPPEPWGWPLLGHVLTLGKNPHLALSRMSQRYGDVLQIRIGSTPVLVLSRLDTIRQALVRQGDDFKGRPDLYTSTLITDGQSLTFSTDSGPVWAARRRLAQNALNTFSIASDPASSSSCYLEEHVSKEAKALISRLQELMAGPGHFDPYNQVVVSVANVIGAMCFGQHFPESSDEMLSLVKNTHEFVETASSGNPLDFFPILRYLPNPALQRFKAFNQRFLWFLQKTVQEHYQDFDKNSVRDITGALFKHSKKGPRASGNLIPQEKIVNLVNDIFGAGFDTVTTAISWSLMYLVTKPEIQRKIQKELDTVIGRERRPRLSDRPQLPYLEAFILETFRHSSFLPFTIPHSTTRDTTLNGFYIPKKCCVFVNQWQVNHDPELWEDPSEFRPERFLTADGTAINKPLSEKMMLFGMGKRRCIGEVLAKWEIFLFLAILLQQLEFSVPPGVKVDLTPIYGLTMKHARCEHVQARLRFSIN
Cytochrome P450 2D6 (Homo sapiens), sequence (P10635 whole entry, looked up): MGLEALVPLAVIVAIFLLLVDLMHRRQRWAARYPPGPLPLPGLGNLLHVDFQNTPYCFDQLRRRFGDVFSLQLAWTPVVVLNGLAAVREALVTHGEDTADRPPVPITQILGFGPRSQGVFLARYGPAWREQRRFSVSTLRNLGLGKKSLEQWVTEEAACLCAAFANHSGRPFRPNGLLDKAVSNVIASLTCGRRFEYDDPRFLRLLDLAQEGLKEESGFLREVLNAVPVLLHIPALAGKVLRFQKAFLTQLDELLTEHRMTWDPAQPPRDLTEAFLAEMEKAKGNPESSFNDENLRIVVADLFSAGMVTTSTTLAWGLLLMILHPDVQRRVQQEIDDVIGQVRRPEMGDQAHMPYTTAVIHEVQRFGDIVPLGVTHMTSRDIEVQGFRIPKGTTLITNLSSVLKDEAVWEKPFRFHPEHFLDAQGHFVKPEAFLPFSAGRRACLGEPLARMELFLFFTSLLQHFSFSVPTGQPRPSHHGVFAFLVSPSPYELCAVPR
Cytochrome P450 2C19 (Homo sapiens), sequence (P33261 whole entry, looked up): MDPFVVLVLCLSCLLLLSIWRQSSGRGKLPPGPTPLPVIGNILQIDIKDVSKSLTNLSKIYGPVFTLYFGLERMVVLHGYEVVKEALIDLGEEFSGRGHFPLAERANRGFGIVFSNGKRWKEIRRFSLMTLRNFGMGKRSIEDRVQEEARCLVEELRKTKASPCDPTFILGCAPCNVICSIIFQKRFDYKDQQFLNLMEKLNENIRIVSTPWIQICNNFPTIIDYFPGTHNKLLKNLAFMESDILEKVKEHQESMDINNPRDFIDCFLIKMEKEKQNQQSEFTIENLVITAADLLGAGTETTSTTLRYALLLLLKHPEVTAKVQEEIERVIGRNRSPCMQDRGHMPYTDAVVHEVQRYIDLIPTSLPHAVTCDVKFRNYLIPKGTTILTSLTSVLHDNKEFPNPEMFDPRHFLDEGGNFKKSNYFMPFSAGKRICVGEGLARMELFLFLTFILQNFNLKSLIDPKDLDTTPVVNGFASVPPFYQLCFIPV
Cytochrome P450 2C9 (Homo sapiens), sequence (P11712 whole entry, looked up): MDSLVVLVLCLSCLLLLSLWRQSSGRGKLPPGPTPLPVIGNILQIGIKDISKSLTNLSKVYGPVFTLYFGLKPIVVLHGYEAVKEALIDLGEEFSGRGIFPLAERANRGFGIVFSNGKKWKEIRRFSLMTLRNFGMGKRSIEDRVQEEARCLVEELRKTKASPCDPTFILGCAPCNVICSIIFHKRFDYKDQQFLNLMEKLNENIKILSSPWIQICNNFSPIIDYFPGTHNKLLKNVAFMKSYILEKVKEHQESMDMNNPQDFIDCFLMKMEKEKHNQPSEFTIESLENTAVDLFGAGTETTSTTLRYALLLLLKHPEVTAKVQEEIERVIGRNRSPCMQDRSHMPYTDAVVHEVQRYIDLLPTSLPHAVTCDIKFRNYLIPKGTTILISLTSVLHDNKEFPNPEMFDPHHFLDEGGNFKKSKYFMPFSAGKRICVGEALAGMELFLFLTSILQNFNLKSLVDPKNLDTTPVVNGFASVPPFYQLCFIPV

O=C1c2ccccc2-c2cc([N+](=O)[O-])c([N+](=O)[O-])cc21
inactive: Potency [1] > 11.4 µM | Potency [3] > 46 µM | Potency [4] > 9.22 µM | Potency [5] | Potency [6]
active: Potency [2] 0.251 µM

O=c1c(-c2ccc(F)cc2)nc2cnc(Oc3ccccc3)nc2n1C[C@H]1CCCO1
inactive: Potency [1] > 11.4 µM | activity change, negative = inhibition [7] -2.24% | activity, negative = inhibition [8] -12.2% | Potency [3] > 9.22 µM | Potency [4] > 46 µM | Potency [6]

Cc1noc(C)c1C(=O)N1CCC[C@@]2(CCN(c3cccc(-c4ccccc4)c3)C2)C1
inactive: Potency [1] > 11.4 µM | activity change, negative = inhibition [7] -20.7% | activity, negative = inhibition [8] -22.2% | Potency [4] > 46 µM | Potency [5] | Potency [6]

O=C1C(Cl)=C(Nc2ccc(S(=O)(=O)Nc3ccccn3)cc2)C(=O)c2ccccc21
inactive: Potency [1] > 11.4 µM | Potency [3] > 46 µM | Potency [4] > 9.22 µM | Potency [5] | Potency [6]
active: Potency [2] 3.16 µM | Potency [9] 2 µM | Potency [10] 3.16 µM | Potency [11] 0.794 µM

O=c1c(-c2cc(F)cc(F)c2)nc2cnc(N3CCNCC3)nc2n1CCc1ccccc1
inactive: Potency [1] > 11.4 µM | Potency [3] > 9.22 µM | Potency [4] > 46 µM | Potency [6]
active: Potency [2] 20 µM | Potency [12] 3.16 µM

N#CCCn1c(=O)c(-c2ccc(F)cc2)nc2cnc(Oc3ccccc3)nc21
inactive: Potency [1] > 11.4 µM | activity change, negative = inhibition [7] -6.96% | activity, negative = inhibition [8] -5.37% | Potency [3] > 9.22 µM | Potency [4] > 46 µM | Potency [5] | Potency [6]

Cc1c(O)c(Br)c(C)c(O)c1Br (tested in a mixture with another compound)
inactive: Potency [1] > 11.4 µM | Potency [3] > 46 µM | Potency [4] > 9.22 µM | Potency [5] | Potency [6]
active: activity change, negative = inhibition [7] -77.8%

O=[N+]([O-])c1ccc(S(=O)(=O)Cc2ccccc2)c([N+](=O)[O-])c1
inactive: Potency [1] > 11.4 µM | Potency [4] > 9.22 µM | Potency [5]
active: activity change, negative = inhibition [7] -88.3%

O=C(O)c1c(-c2nccc3ccccc23)[nH]c(-c2ccccc2)c1S(=O)(=O)O
inactive: Potency [1] > 11.4 µM | activity change, negative = inhibition [7] 12% | activity, negative = inhibition [8] -1.38% | Potency [3] > 46 µM | Potency [4] > 9.22 µM | Potency [5] | Potency [6]

O=C(O)c1[nH]c(=O)[nH]c(=O)c1CN1CCCCC1
inactive: Potency [1] > 11.4 µM | activity change, negative = inhibition [7] 9.91% | activity, negative = inhibition [8] -5.07% | Potency [3] > 46 µM | Potency [4] > 9.22 µM | Potency [5] | Potency [6]

Nc1ccc(N=Nc2ccc(-c3ccc(O)cc3)cc2)c2ccc(S(=O)(=O)O)cc12
inactive: Potency [1] > 11.4 µM | activity change, negative = inhibition [2] -17.8% [at 2.29 µM] | Potency [3] > 46 µM | Potency [4] > 9.22 µM | Potency [6]
